The text below walks through data of PubChem BioAssay (EPA / NIEHS).

A word on the AC50: it is the concentration at which the activity in the assay is half-maximal.

Read-out in assay [1]: Cyclin D1 (CCND1), CCND1 (gene 595)
In words: LTEA_HepaRG_CCND1: Life Technologies and Expression Analysis (LTEA) Assay for Cyclin D1 (CCND1) using HepaRG (AID 2283451). The conditions noted are these: mRNA level, 48 h; actives raise or lower the signal. An outline of the steps: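 Differentiated human HepaRG cells in serum-free induction medium were exposed 48 h to eight half-log concentrations up to 100 uM in 0.5% DMSO; mRNA quantified by TaqMan qRT-PCR, normalized to ACTB, GAPDH, POLR2A, fitted bidirectionally versus DMSO.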

Read-out in assay [2]: catalase (CAT), CAT (gene 847)
The assay is described as follows: LTEA_HepaRG_CAT: Life Technologies and Expression Analysis (LTEA) Assay for catalase (CAT) using HepaRG (AID 2283452). Conditions: mRNA level, 48 h; actives raise or lower the signal. An outline of the steps:
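HepaRG cells in serum-free induction medium, 0.5% DMSO vehicle, exposed 48 h in duplicate over 8 half-log concentrations from 100 uM. CAT mRNA measured by qRT-PCR, normalized to ACTB, GAPDH, POLR2A; bidirectional fit versus DMSO.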

Read-out in assay [3]: flavin-containing dimethylaniline monooxygenases 3 (FMO3), FMO3 (gene 2328)
In words: LTEA_HepaRG_FMO3: Life Technologies and Expression Analysis (LTEA) Assay for flavin-containing dimethylaniline monooxygenases 3 (FMO3) using HepaRG (AID 2283453). Conditions: mRNA level, 48 h; actives raise or lower the signal. An outline of the steps: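 Differentiated HepaRG cells in serum-free induction medium, exposed 48 h in duplicate to 8 half-log concentrations up to 100 uM in 0.5% DMSO. FMO3 mRNA by qRT-PCR, normalized to ACTB, GAPDH, POLR2A; bidirectional fit vs DMSO.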

Read-out in assay [4]: Cytochrome P450 (CYP1A1), CYP1A1 (gene 1543)
In words: LTEA_HepaRG_CYP1A1: Life Technologies and Expression Analysis (LTEA) Assay for Cytochrome P450 (CYP1A1) using HepaRG (AID 2283454). The conditions noted are these: mRNA level, 48 h; actives raise or lower the signal. An outline of the steps:
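Differentiated HepaRG cells in serum-free induction medium were exposed in duplicate for 48 h to eight half-log concentrations up to 100 uM in 0.5% DMSO. CYP1A1 mRNA was quantified by TaqMan qRT-PCR, normalized to ACTB, GAPDH and POLR2A.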

Read-out in assay [5]: CFLAR gene, CFLAR (gene 8837)
The assay is described as follows: LTEA_HepaRG_CFLAR: Life Technologies and Expression Analysis (LTEA) Assay for CFLAR gene using HepaRG (AID 2283455). Conditions: mRNA level, 48 h; actives raise or lower the signal. An outline of the steps: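 Differentiated HepaRG cells in serum-free induction medium were exposed 48 h in duplicate to eight half-log concentrations up to 100 uM in 0.5% DMSO; mRNA measured by TaqMan qRT-PCR, normalized to ACTB, GAPDH, POLR2A; bidirectional fitting versus DMSO.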

Read-out in assay [6]: Forkhead box O1 (FOXO1), FOXO1 (gene 2308)
In words: LTEA_HepaRG_FOXO1: Life Technologies and Expression Analysis (LTEA) Assay for Forkhead box O1 (FOXO1) using HepaRG (AID 2283456). Conditions: mRNA level, 48 h; actives raise or lower the signal. An outline of the steps: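 Differentiated HepaRG cells, in serum-free induction medium with 0.5% DMSO, exposed 48 h in duplicate to 8-point half-log series from 100 uM. FOXO1 mRNA measured by TaqMan qRT-PCR, normalized to ACTB, GAPDH, POLR2A; bidirectional fit versus DMSO.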

Read-out in assay [7]: growth arrest and DNA damage 45 (GADD45A), GADD45A (gene 1647)
The assay is described as follows: LTEA_HepaRG_GADD45A: Life Technologies and Expression Analysis (LTEA) Assay for growth arrest and DNA damage 45 (GADD45A) using HepaRG (AID 2283458). The conditions noted are these: mRNA level, 48 h; actives raise or lower the signal. An outline of the steps:
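Cells plated and cultured 48 h, switched to serum-free induction medium, then dosed for 48 h (100 uM top, half-log dilutions, 0.5% DMSO). RNA was isolated and transcript measured by Fluidigm qRT-PCR.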

Read-out in assay [8]: Forkhead box O3 (FOXO3), FOXO3 (gene 2309)
In words: LTEA_HepaRG_FOXO3: Life Technologies and Expression Analysis (LTEA) Assay for Forkhead box O3 (FOXO3) using HepaRG (AID 2283459). The conditions noted are these: mRNA level, 48 h; actives raise or lower the signal. An outline of the steps: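 Differentiated human HepaRG cells, 48 h post-plating, exposed in duplicate for 48 h in serum-free induction medium; 8-point half-log series from 100 uM in 0.5% DMSO. FOXO3 mRNA by TaqMan qRT-PCR, normalized to ACTB/GAPDH/POLR2A; bidirectional fit versus DMSO.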

Read-out in assay [9]: ABC Transporter (ABCB1), ABCB1 (gene 5243)
The assay is described as follows: LTEA_HepaRG_ABCB1: Life Technologies and Expression Analysis (LTEA) Assay for ABC Transporter (ABCB1) using HepaRG (AID 2283460). The conditions noted are these: mRNA level, 48 h; actives raise or lower the signal. An outline of the steps:
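HepaRG cells exposed in duplicate for 48 h in serum-free induction medium to eight half-log concentrations up to 100 uM in 0.5% DMSO. ABCB1 mRNA quantified by qRT-PCR, normalised to ACTB, GAPDH and POLR2A; fitted bidirectionally versus DMSO.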

Read-out in assay [10]: ABC Transporter (ABCC3), ABCC3 (gene 8714)
The assay is described as follows: LTEA_HepaRG_ABCC3: Life Technologies and Expression Analysis (LTEA) Assay for ABC Transporter (ABCC3) using HepaRG (AID 2283462). Conditions: mRNA level, 48 h; actives raise or lower the signal. An outline of the steps:
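HepaRG cells in serum-free induction medium were exposed for 48 h in duplicate to 8-point half-log concentrations topping at 100 uM in 0.5% DMSO. ABCC3 mRNA was measured by qRT-PCR normalized to ACTB, GAPDH and POLR2A, with bidirectional fitting versus DMSO.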

Read-out in assay [11]: ABC Transporter (ABCB11), ABCB11 (gene 8647)
The assay is described as follows: LTEA_HepaRG_ABCB11: Life Technologies and Expression Analysis (LTEA) Assay for ABC Transporter (ABCB11) using HepaRG (AID 2283463). Conditions: mRNA level, 48 h; actives raise or lower the signal. An outline of the steps: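 Differentiated human HepaRG cells in serum-free induction medium, dosed in duplicate for 48 h. Eight-point half-log series from 100 uM in 0.5% DMSO; ABCB11 mRNA by qRT-PCR, normalized to ACTB, GAPDH, POLR2A, fitted bidirectionally versus DMSO.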

Read-out in assay [12]: ABC Transporter (ABCC2), ABCC2 (gene 1244)
In words: LTEA_HepaRG_ABCC2: Life Technologies and Expression Analysis (LTEA) Assay for ABC Transporter (ABCC2) using HepaRG (AID 2283464). Conditions: mRNA level, 48 h; actives raise or lower the signal. An outline of the steps:
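HepaRG cells were plated 48 h, switched to serum-free induction medium, then exposed in duplicate for 48 h to 8 concentrations (top 100 uM, half-log steps, 0.5% DMSO). ABCC2 mRNA was measured by qRT-PCR normalized to ACTB/GAPDH/POLR2A; bidirectional fitting versus DMSO.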

Read-out in assay [13]: Broad substrate specificity ATP-binding cassette transporter ABCG2 (Homo sapiens) (UniProt Q9UNQ0)
In words: LTEA_HepaRG_ABCG2: Life Technologies and Expression Analysis (LTEA) Assay for ABC Transporter (ABCG2) using HepaRG (AID 2283465). Conditions: mRNA level, 48 h; actives raise or lower the signal. An outline of the steps: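 Differentiated HepaRG cells were exposed for 48 h in serum-free induction medium to 8 half-log concentrations, top 100 uM, in 0.5% DMSO. ABCG2 mRNA was measured by qRT-PCR, normalized to ACTB, GAPDH and POLR2A, with bidirectional fitting versus DMSO.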

Read-out in assay [14]: ATP-citrate lyase (ACLY), ACLY (gene 47)
In words: LTEA_HepaRG_ACLY: Life Technologies and Expression Analysis (LTEA) Assay for ATP-citrate lyase (ACLY) using HepaRG (AID 2283466). The conditions noted are these: mRNA level, 48 h; actives raise or lower the signal. An outline of the steps: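 Differentiated HepaRG cells exposed 48 h in serum-free induction medium to eight half-log concentrations up to 100 uM in 0.5% DMSO, duplicates. Transcript measured by Fluidigm TaqMan qRT-PCR, normalized to ACTB, GAPDH, POLR2A; bidirectional fit versus DMSO.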

Read-out in assay [15]: Peroxisomal acyl-coenzyme A oxidase 1 (ACOX1) gene, ACOX1 (gene 51)
In words: LTEA_HepaRG_ACOX1: Life Technologies and Expression Analysis (LTEA) Assay for Peroxisomal acyl-coenzyme A oxidase 1 (ACOX1) gene using HepaRG (AID 2283467). The conditions noted are these: mRNA level, 48 h; actives raise or lower the signal. An outline of the steps: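 HepaRG cells, plated 48 h then switched to serum-free induction medium, were exposed in duplicate for 48 h to 8-point half-log concentrations up to 100 uM in 0.5% DMSO. ACOX1 mRNA was measured by qRT-PCR, normalized to ACTB/GAPDH/POLR2A, and fitted bidirectionally versus DMSO.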

Read-out in assay [16]: Alkaline Phosphatase, Placental (ALPP) gene, ALPP (gene 250)
The assay is described as follows: LTEA_HepaRG_ALPP: Life Technologies and Expression Analysis (LTEA) Assay for Alkaline Phosphatase, Placental (ALPP) gene using HepaRG (AID 2283468). The conditions noted are these: mRNA level, 48 h; actives raise or lower the signal. An outline of the steps:
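Differentiated human HepaRG cells were plated and cultured 48 h, then exposed in duplicate for 48 h in serum-free induction medium to eight half-log concentrations from 100 uM in 0.5% DMSO. ALPP mRNA was measured by TaqMan qRT-PCR, normalized to ACTB, GAPDH, POLR2A.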

Read-out in assay [17]: Bcl-2 (BAD) gene, BAD (gene 572)
In words: LTEA_HepaRG_BAD: Life Technologies and Expression Analysis (LTEA) Assay for Bcl-2 (BAD) gene using HepaRG (AID 2283469). The conditions noted are these: mRNA level, 48 h; actives raise or lower the signal. An outline of the steps: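 Differentiated HepaRG cells were exposed in duplicate in 0.5% DMSO for 48 h to eight-point half-log concentrations up to 100 uM. BAD mRNA was measured by Fluidigm TaqMan qRT-PCR, normalized to ACTB, GAPDH and POLR2A, and fitted bidirectionally against DMSO.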

Read-out in assay [18]: Bcl-2 (BAX) gene, BAX (gene 581)
In words: LTEA_HepaRG_BAX: Life Technologies and Expression Analysis (LTEA) Assay for Bcl-2 (BAX) gene using HepaRG (AID 2283470). The conditions noted are these: mRNA level, 48 h; actives raise or lower the signal. An outline of the steps: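 HepaRG (human liver), 48 h exposure, duplicate wells. 8-pt curve, half-log from 100 uM, 0.5% DMSO. BAX transcript by TaqMan qRT-PCR; ACTB/GAPDH/POLR2A normalization; gain or loss vs DMSO baseline.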

The nature of assay [19]: CEETOX_H295R_TESTO: CeeTox H295R High-throughput Steroidogenesis Assay for Testosterone (TESTO) (AID 2283457). Conditions: actives raise or lower the signal. An outline of the steps:
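H295R human adrenal cells in DMEM/F12 with ITS+ and Nu-Serum, exposed to chemicals for 48 h. Testosterone in medium measured by MTBE extraction, reverse-phase HPLC-MS/MS; bidirectional fit versus DMSO baseline. MTT viability checked in same wells.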

Read-out in assay [20]: growth arrest and DNA damage 45 (GADD45B), GADD45B (gene 4616)
In words: LTEA_HepaRG_GADD45B: Life Technologies and Expression Analysis (LTEA) Assay for growth arrest and DNA damage 45 (GADD45B) using HepaRG (AID 2283461). The conditions noted are these: mRNA level, 48 h; actives raise or lower the signal. An outline of the steps:
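Differentiated HepaRG cells, plated 48 h then switched to serum-free induction medium, were exposed 48 h in duplicate to eight half-log concentrations from 100 uM in 0.5% DMSO; mRNA quantified by qRT-PCR, normalized to ACTB/GAPDH/POLR2A, bidirectional fit versus DMSO.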

Structures are written as SMILES. Calls of active or inactive are those of the source. Rule for the calls: active = hit-call score of the fitted dose curve at least 0.9, where 1 is the maximum; inactive = score below 0.9.

Sequence of Broad substrate specificity ATP-binding cassette transporter ABCG2 (Homo sapiens) (Q9UNQ0 whole entry, looked up): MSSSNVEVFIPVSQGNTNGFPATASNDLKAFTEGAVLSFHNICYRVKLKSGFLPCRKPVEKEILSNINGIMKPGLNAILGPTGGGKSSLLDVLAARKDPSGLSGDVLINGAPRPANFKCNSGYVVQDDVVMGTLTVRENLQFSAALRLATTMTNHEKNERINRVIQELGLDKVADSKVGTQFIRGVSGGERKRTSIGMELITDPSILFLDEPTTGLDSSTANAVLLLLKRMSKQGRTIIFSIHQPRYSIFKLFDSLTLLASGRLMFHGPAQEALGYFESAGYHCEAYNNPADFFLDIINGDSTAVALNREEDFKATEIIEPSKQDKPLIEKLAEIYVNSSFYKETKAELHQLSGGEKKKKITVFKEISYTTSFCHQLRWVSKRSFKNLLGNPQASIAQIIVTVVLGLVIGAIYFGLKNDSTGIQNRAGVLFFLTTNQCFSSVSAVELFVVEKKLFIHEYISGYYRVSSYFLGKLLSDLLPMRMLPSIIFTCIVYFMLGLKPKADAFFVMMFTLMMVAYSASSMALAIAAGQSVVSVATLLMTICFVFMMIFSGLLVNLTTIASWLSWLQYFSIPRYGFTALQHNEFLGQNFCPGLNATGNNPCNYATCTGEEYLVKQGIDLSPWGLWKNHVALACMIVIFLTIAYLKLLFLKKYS

Regarding `CO[C@@H]1[C@H](OC(=O)NC(=O)CCl)CC[C@]2(CO2)[C@H]1[C@@]1(C)O[C@@H]1CC=C(C)C`, the compound was called inactive in [1], in assay [2], in assay [3], in assay [5], in assay [6] and in assay [7]. For the same compound, the outcome in [8], in assay [9], in assay [10], in assay [12], in assay [13] and in [14] was inactive. For the same compound, the compound was called inactive in [15], in [16], in [17] and in [18]. Moreover, the AC50 in assay [4] was 16 µM (active); in assay [11], 0.286 µM (active).

As for `CC(C)(O)c1cnn2c(-c3ccc(F)c(-c4c(F)cccc4C#N)c3)cnc2n1`, the compound was called inactive in assay [1], in assay [2], in assay [3], in assay [5], in assay [6] and in assay [19]. Besides, the compound was classed as inactive in [8], in assay [20], in assay [10], in [13], in assay [14] and in assay [16]. Also, the result in [17] and in assay [18] was inactive. The AC50 was 11.9 µM (active) in assay [4], 13.1 µM (active) in [11], 0.304 µM (active) in [12] and 0.00316 µM (active) in assay [15].

For the compound `CCCCCOC(=O)c1ccccc1C(=O)OCCCCC`, the compound was classed as inactive in assay [1], in assay [2], in [3], in assay [5], in assay [6] and in [7]. For the same compound, the compound was called inactive in [8], in assay [9], in [10], in [11], in assay [12] and in [13]. The compound was classed as inactive in [14], in assay [15], in [16], in [17] and in assay [18]. Besides, in assay [4], the AC50 was 18 µM (active).
